Laboratory results taken from PubChem BioAssay (NCI).
Values joined by “and” are separate entries in the source; they are usually repeats but may differ in a detail not shown here. Equal entries are not always repeated. Compounds without any hit were thinned out: in the full panel of roughly 83,000, 20% have a hit.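 How to read the values: 0–100, growth inhibition (40 = 60% inhibited); 0, no net growth; -100 to 0, cell death (-40 = 40% of starting cells died; -100 = all dead).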 Active and inactive are the calls of the source. How the source made its calls: active means growth percent below 10; inactive means the rest.

system: MDA-MB-468 breast; assay: NCI-60 one-dose screen, 48 h (100 = growth as untreated, 0 = no growth, -100 = all killed); settings: 10 µM unless noted

| SMILES | growth |
| --- | --- |
| C[n+]1cc2c3c(ccc2c2ccc4cc5c(cc4c21)OCO5)OCO3 | -93.7% (active) |
| CCOC(=O)CN1/C(=N/c2sc3c(c2C(=O)OCC)CCN(C(=O)OCC)C3)SC(=O)/C1=C\C(=O)OC | 79.6% (inactive) |
| COc1ccc(-c2cc(-c3cccc(Cl)c3)c(C#N)c(=O)[nH]2)c(OC)c1 | 113% (inactive) |
| COc1ccc(/C=C/C(=O)c2cccc(NC(=O)CSc3nc4ccccc4c(=O)n3-c3ccccc3)c2)cc1OC | 108% (inactive) |
| CN1C(=O)CNC(=O)[C@H](NC(=O)c2nc3ccccc3cc2O)CSSC[C@H]1C(=O)NCCCc1nc2ccccc2cc1O | 22.3% (inactive) |
| NC(=S)n1c(=O)n(-c2cccc(C(F)(F)F)c2)c(=O)c2cc(-c3ccc(F)cc3F)ccc21 | 1.23% (active) |
| COc1cc(/C=C/c2cc(/C=C/c3ccc(O)c(OC)c3)nc(N)n2)ccc1O | -35% (active) |
| CN(c1ccc(F)cc1)S(=O)(=O)c1ccc(-c2cnc(C3CC3)o2)cc1 | -8.39% (active) |
| CN=C(NC)N/N=C(C)\C=N\NC(=NC)NC | 121% (inactive) |
| COc1cc(-c2ccc(NC(=O)CC(C)=O)c(OC)c2)ccc1NC(=O)CC(C)=O | 109% (inactive) |
| CCOC(=O)CCC(=O)P(=O)(O)O | 114% (inactive) |
| COc1ccc2[nH]c(-c3ccc(Cl)cc3)cc(=O)c2c1 | 99% (inactive) |
| O=S(=O)(NCCNc1nccc(-c2c(-c3cccc(O)c3)nc3sccn23)n1)c1ccc(F)cc1 | 64.8% (inactive) |
| Cn1ccc(Nc2nccc(Oc3ccc(C(=O)Nc4cccc(F)c4)c(Cl)c3)n2)c1 | -12.3% (active) |
| S=c1nc2[nH]c3ccccc3c2n[nH]1 | 109% (inactive) |
| CCN(CC)CCNc1ccc(CO)c2sc3ccccc3c(=O)c12 | -41.4% (active) |
| C=CC(=O)NCCOc1cccc(Nc2cc(NCCCNC(=O)C3CCC3)c(Br)cn2)c1 | -59.5% (active) |
| O=C(NNc1nc2cc(F)ccc2n2c(CN3CCOCC3)ccc12)c1ccccc1 | -27.9% (active) |
| CN1CCN(CCCCCC(=O)Nc2nc(-c3cccc(NS(=O)(=O)c4cccc5c(N(C)C)cccc45)c3)cs2)CC1 | 74% (inactive) |
| C#C[C@@]1(O)[C@@H](CO)O[C@@H](n2cc(Br)c3c(Cl)ccnc32)[C@@H]1O | 14% (inactive) |

| SMILES | growth |
| --- | --- |
| COc1ccc(S(=O)(=O)N2CC3(COC3)C2)cc1NC(=O)c1[nH]c(C)c2c1CCCCC2=O | 22.2% (inactive) |
| O=C(OCC1CC2(Cl)C(Cl)=C(Cl)C1(Cl)C2(Cl)Cl)C1C(C(=O)OCC2CC3(Cl)C(Cl)=C(Cl)C2(Cl)C3(Cl)Cl)C2(Cl)C(Cl)=C(Cl)C1(Cl)C2(Cl)Cl (stereo not given) | 107% (inactive) |
| COc1ccc(Cn2cc3c(c2-c2ccccc2)CCc2cnoc2-3)cc1OC | -9% (active) |
| Cc1ccc(-c2nc(C(Cl)Cl)nc3cc(C)nn23)cc1 | -37.7% (active) |
| C=CCCC(=O)N1C=CC(=O)[C@H](O)[C@@H]1/C=C/c1ccccc1 | 4.99% [100 µM] (active) |
| CN(Cc1ccccc1)Cc1ccccc1 | 92.1% (inactive) |
| COc1ccc(-c2nc(C#N)c(NCC(c3ccco3)N3CCCC3)o2)cc1 (stereo not given) | 49.2% (inactive) |
| N#C/C(=C\c1ccc([N+](=O)[O-])s1)c1nc2cc(Br)ccc2s1 | 32.4% (inactive) |
| COc1cc(/C=C/C(=O)c2ccc(NC(=O)CSc3nnc(-c4cc(OC)c(OC)c(OC)c4)n3-c3ccccc3)cc2)cc(OC)c1OC | 9.24% (active) |
| COc1cc2c(c(OC)c1OC)-c1ccc(OC)c(=O)cc1[C@@H](NC(C)=O)CC2 | -8.64% (active) and -2.19% (active) |
| Cc1cc(NS(=O)(=O)c2ccccc2)c(OS(=O)(=O)c2ccccc2)cc1C | 102% (inactive) |
| CNC(=O)c1cc(Oc2cccc3nc(NC(=O)Nc4ccc(F)cc4F)ccc23)ccn1 | 42.1% (inactive) |
| O=C1C=CC(=O)N1c1ccccc1 | 106% (inactive) |
| CCCCCCCCCCCCCCCCCC1=NC(C)(CO)CO1 (stereo not given) | 82% (inactive) |
| COc1ccc(C2CC(c3ccc4c(c3)OCO4)=NN2C=O)cc1 (stereo not given) | 93.3% (inactive) |
| CCCCCCCCCCCCCCCCS(=O)(=O)Nc1cc(C(=O)NN)cc(C(=O)NN)c1 | 45.2% (inactive) |
| CNC(=O)c1cc(Oc2ccc3nc(NC(=O)Nc4ccc(C(F)(F)F)cc4)sc3c2)ccn1 | 49.9% (inactive) |
| COc1ccc(/C=C(\C#N)c2ccccc2)cc1 | 91.2% (inactive) |
| CNCCNc1nc2ccccc2c2c(=O)c3cc(F)ccc3sc12 | 51.6% (inactive) |
| CC1=C(C(=O)OCC2CCN(C(=O)OC(C)(C)C)CC2)[C@@H](c2cccc(C#N)c2)C2=C(CC(C)(C)CC2=O)N1 | 52.2% (inactive) |
